This note sets out measurements from PubChem BioAssay AID1508601 (ICCB-Longwood Screening Facility, Harvard Medical School, 2020).

Assay [1] is described as follows: p53 stabilisation in HPV-positive human cells, imaging, p53-positive nuclei imaging, 24 h, 48 h (AID 1508601). The following applies: 24/48 h.
Assay [2] deals with Cellular tumor antigen p53 (Homo sapiens) (UniProt P04637). The assay is described as above. The following applies: 24/48 h, stronger effect = higher value.
[3] abbreviates: measured here: cell number at 24 h, Library stock concentration: 3.33 mM.
The mark [4] stands for this setting: measured here: cell number at 48 h, Library stock concentration: 3.33 mM.
Setting [5] is: Library stock concentration: 3.33 mM.
The mark [6] stands for this setting: measured here: p53 positive nuclei at 24 h, Library stock concentration: 3.33 mM.
[7] abbreviates: measured here: cell number at 24 h, concentration not given here.
[8] abbreviates: measured here: cell number at 48 h, concentration not given here.
[9] abbreviates: measured here: p53 positive nuclei at 24 h, concentration not given here.
Where [10] appears, read: measured here: cell number at 24 h, Library stock concentration: 80 uM.
[11] abbreviates: measured here: cell number at 24 h, Library stock concentration: 400 uM.
Where [12] appears, read: measured here: cell number at 24 h, Library stock concentration: 2 mM.
Setting [13] is: measured here: cell number at 24 h, Library stock concentration: 10 mM.
Setting [14] is: measured here: cell number at 48 h, Library stock concentration: 80 uM.
Setting [15] is: measured here: cell number at 48 h, Library stock concentration: 400 uM.
[16] abbreviates: measured here: cell number at 48 h, Library stock concentration: 2 mM.
The mark [17] stands for this setting: measured here: cell number at 48 h, Library stock concentration: 10 mM.
[18] abbreviates: Library stock concentration: 80 uM.
Setting [19] is: Library stock concentration: 400 uM.
Setting [20] is: Library stock concentration: 2 mM.
Setting [21] is: Library stock concentration: 10 mM.
The mark [22] stands for this setting: measured here: p53 positive nuclei at 24 h, Library stock concentration: 80 uM.
[23] abbreviates: measured here: p53 positive nuclei at 24 h, Library stock concentration: 400 uM.
Setting [24] is: measured here: p53 positive nuclei at 24 h, Library stock concentration: 2 mM.
The mark [25] stands for this setting: measured here: p53 positive nuclei at 24 h, Library stock concentration: 10 mM.

Molecules are shown by their SMILES. Screen size: about 5,700 compounds; about 85 (1%) were called active. No stated cut-off is given here; in the data, active means p53-positive nuclei above about 36% (passing the limit was not always enough); inactive means the rest. The full list was thinned out, with actives kept by preference.

Chain of Cellular tumor antigen p53 (Homo sapiens) (P04637 whole entry, looked up): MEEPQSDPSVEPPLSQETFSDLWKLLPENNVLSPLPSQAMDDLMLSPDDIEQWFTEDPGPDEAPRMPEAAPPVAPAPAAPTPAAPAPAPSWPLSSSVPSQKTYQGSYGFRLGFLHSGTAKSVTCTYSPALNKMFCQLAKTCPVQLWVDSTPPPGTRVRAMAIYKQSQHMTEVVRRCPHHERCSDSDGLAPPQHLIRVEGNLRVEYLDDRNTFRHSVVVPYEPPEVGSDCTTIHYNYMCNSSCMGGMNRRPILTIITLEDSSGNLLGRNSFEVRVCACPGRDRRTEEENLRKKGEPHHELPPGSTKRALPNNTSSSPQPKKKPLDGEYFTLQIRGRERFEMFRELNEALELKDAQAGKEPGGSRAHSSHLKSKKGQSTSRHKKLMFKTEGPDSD

`CC(C)C(=O)Oc1ccc(CO)cc1C(CCN(C(C)C)C(C)C)c1ccccc1` (stereo not given): the nuclei count, normalised in assay [1] (setting [3]) was determined as 113%; in assay [1] (setting [4]), 108%. The p53-positive nuclei, normalised in assay [2] (setting [5]) is -0.0601% (inactive); in assay [2] (setting [6]) it was -0.451%.

Consider `CCCCC[C@H](O)/C=C/[C@@H]1[C@H](CCCCCCC(=O)O)[C@H](O)C[C@H]1O`, for which the nuclei count, normalised in assay [1] (setting [7]) amounted to 103%; in assay [1] (setting [8]) it was 107%. Moreover, the p53-positive nuclei, normalised in assay [2] (concentration not given here) was -0.142% (inactive); in assay [2] (setting [9]), -0.0664%.

In the case of `O=C1C(c2c(O)[nH]c3ccccc23)=Nc2ccccc21`, the results for the nuclei count, normalised in assay [1] (setting [3]) and in assay [1] (setting [4]) were 97.7% and 95.2%, respectively. For the same compound, the p53-positive nuclei, normalised was 0.364% (inactive) in assay [2] (setting [5]) and -0.221% in assay [2] (setting [6]).

For the compound `O=C1Cc2c([nH]c3ccc(Br)cc23)-c2ccccc2N1`, the nuclei count, normalised stood at 97.1% in assay [1] (setting [7]) and 104% in assay [1] (setting [8]). The p53-positive nuclei, normalised was -0.0157% (inactive) in assay [2] (concentration not given here) and 0.0601% in assay [2] (setting [9]).

With `O=Nc1c(-c2c(O)[nH]c3cc(Br)ccc23)[nH]c2ccccc12`, the nuclei count, normalised was 102% in assay [1] (setting [10]); 111% in assay [1] (setting [11]); 106% in assay [1] (setting [12]); 116% in assay [1] (setting [3]); 63.9% in assay [1] (setting [13]); 104% in assay [1] (setting [7]). The nuclei count, normalised amounted to 106% in assay [1] (setting [14]); 106% in assay [1] (setting [15]); 91.1% in assay [1] (setting [16]); 101% in assay [1] (setting [4]); 46.7% in assay [1] (setting [17]); 113% in assay [1] (setting [8]). Also, the p53-positive nuclei, normalised was -0.018% (inactive) in assay [2] (setting [18]); 0.858% (inactive) in assay [2] (setting [19]); 4.32% (inactive) in assay [2] (setting [20]); 1.69% (inactive) in assay [2] (setting [5]); 89.3% (active) in assay [2] (setting [21]); 0.377% (inactive) in assay [2] (concentration not given here). Further, the p53-positive nuclei, normalised in assay [2] (setting [22]) was -0.0496%; in assay [2] (setting [23]), 0.519%; in assay [2] (setting [24]), 1.14%; in assay [2] (setting [6]) it was 0.53%; in assay [2] (setting [25]) it was 71.9%; in assay [2] (setting [9]), 0.0936%.

For `OCC1OC(n2cnc3c2NC=NCC3O)CC1O` (stereo not given), the nuclei count, normalised in assay [1] (measured here: cell number at 24 h, Library stock concentration: 500 nM) came out at 123%; in assay [1] (measured here: cell number at 24 h, Library stock concentration: 1.5 uM), 117%; in assay [1] (measured here: cell number at 24 h, Library stock concentration: 4.6 uM) it was 116%; in assay [1] (measured here: cell number at 24 h, Library stock concentration: 13.7 uM), 127%; in assay [1] (measured here: cell number at 24 h, Library stock concentration: 41 uM), 122%; in assay [1] (measured here: cell number at 24 h, Library stock concentration: 123 uM) it was 124%. The nuclei count, normalised in assay [1] (measured here: cell number at 24 h, Library stock concentration: 370 uM) amounted to 121%; in assay [1] (measured here: cell number at 24 h, Library stock concentration: 1.111 mM), 120%; in assay [1] (measured here: cell number at 24 h, Library stock concentration: 3.333 mM), 122%; in assay [1] (setting [13]), 117%; in assay [1] (measured here: cell number at 48 h, Library stock concentration: 500 nM) it was 119%; in assay [1] (measured here: cell number at 48 h, Library stock concentration: 1.5 uM), 112%. The nuclei count, normalised in assay [1] (measured here: cell number at 48 h, Library stock concentration: 4.6 uM) turned out to be 114%; in assay [1] (measured here: cell number at 48 h, Library stock concentration: 13.7 uM), 119%; in assay [1] (measured here: cell number at 48 h, Library stock concentration: 41 uM), 118%; in assay [1] (measured here: cell number at 48 h, Library stock concentration: 123 uM), 113%; in assay [1] (measured here: cell number at 48 h, Library stock concentration: 370 uM), 117%; in assay [1] (measured here: cell number at 48 h, Library stock concentration: 1.111 mM), 114%. In addition, the nuclei count, normalised is 113% in assay [1] (measured here: cell number at 48 h, Library stock concentration: 3.333 mM) and 114% in assay [1] (setting [17]). The p53-positive nuclei, normalised was -0.173% (inactive) in assay [2] (Library stock concentration: 500 nM); -0.175% (inactive) in assay [2] (Library stock concentration: 1.5 uM); -0.091% (inactive) in assay [2] (Library stock concentration: 4.6 uM); -0.0972% (inactive) in assay [2] (Library stock concentration: 13.7 uM); 0.0195% (inactive) in assay [2] (Library stock concentration: 41 uM); 0.029% (inactive) in assay [2] (Library stock concentration: 123 uM). The p53-positive nuclei, normalised in assay [2] (Library stock concentration: 370 uM) was -0.058% (inactive); in assay [2] (Library stock concentration: 1.111 mM), -0.0904% (inactive); in assay [2] (Library stock concentration: 3.333 mM), -0.125% (inactive); in assay [2] (setting [21]), -0.0529% (inactive); in assay [2] (measured here: p53 positive nuclei at 24 h, Library stock concentration: 500 nM), -0.0351%; in assay [2] (measured here: p53 positive nuclei at 24 h, Library stock concentration: 1.5 uM), -0.148%. Further, the p53-positive nuclei, normalised was -0.0281% in assay [2] (measured here: p53 positive nuclei at 24 h, Library stock concentration: 4.6 uM); 0.0187% in assay [2] (measured here: p53 positive nuclei at 24 h, Library stock concentration: 13.7 uM); -0.0912% in assay [2] (measured here: p53 positive nuclei at 24 h, Library stock concentration: 41 uM); -0.0944% in assay [2] (measured here: p53 positive nuclei at 24 h, Library stock concentration: 123 uM); -0.0326% in assay [2] (measured here: p53 positive nuclei at 24 h, Library stock concentration: 370 uM); -0.148% in assay [2] (measured here: p53 positive nuclei at 24 h, Library stock concentration: 1.111 mM). Also, the p53-positive nuclei, normalised in assay [2] (measured here: p53 positive nuclei at 24 h, Library stock concentration: 3.333 mM) is -0.0881%; in assay [2] (setting [25]), -0.148%.

On to `CC(C)C[C@H](NC(=O)[C@@H](O)[C@H](N)Cc1ccccc1)C(=O)O`, for which the results for the nuclei count, normalised in assay [1] (setting [7]) and in assay [1] (setting [8]) were 97.2% and 105%, respectively. Also, the p53-positive nuclei, normalised in assay [2] (concentration not given here) was -0.0349% (inactive); in assay [2] (setting [9]), -0.0296%.

Take `CC(C)CC(NC(=O)C(O)C(N)Cc1ccccc1)C(=O)O` (stereo not given): the nuclei count, normalised in assay [1] (setting [10]) came to 115%; in assay [1] (setting [11]) it was 119%; in assay [1] (setting [12]), 104%; in assay [1] (setting [13]) it was 105%; in assay [1] (setting [14]) it was 111%; in assay [1] (setting [15]) it was 113%. For the same compound, the nuclei count, normalised is 108% in assay [1] (setting [16]) and 111% in assay [1] (setting [17]). The p53-positive nuclei, normalised in assay [2] (setting [18]) is -0.159% (inactive); in assay [2] (setting [19]) it was -0.07% (inactive); in assay [2] (setting [20]), -0.0155% (inactive); in assay [2] (setting [21]), 0.0117% (inactive); in assay [2] (setting [22]), -0.122%; in assay [2] (setting [23]), 0.00728%. The p53-positive nuclei, normalised is -0.122% in assay [2] (setting [24]) and 0.0829% in assay [2] (setting [25]).
